Experimental data reported in PubChem BioAssay (NCI).
About 83,000 compounds went through this panel and 20% of them were active in at least one assay; those are over-represented in the sample as a whole.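 Activity criterion: percent growth below 10, measured after cells in 96-well plates were exposed to a single compound concentration for 48 hours.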 Unmarked numbers belong to inactive results. Activity calls are given as the source filed them.

Key:
Test in all cases: NCI-60 one-dose screen, 48 h (100 = growth as untreated, 0 = no growth, -100 = all killed)
Conditions in all cases: 10 µM unless noted
SK-MEL-2 melanoma = test system: SK-MEL-2 melanoma
SN12C renal = test system: SN12C renal
UO-31 renal = test system: UO-31 renal
TK-10 renal = test system: TK-10 renal
ACHN renal = test system: ACHN renal
CAKI-1 renal = test system: CAKI-1 renal
A498 renal = test system: A498 renal
CCRF-CEM leukemia = test system: CCRF-CEM leukemia
MOLT-4 leukemia = test system: MOLT-4 leukemia

SMILES	growth (SK-MEL-2 melanoma)	growth (SN12C renal)	growth (UO-31 renal)	growth (TK-10 renal)	growth (ACHN renal)	growth (CAKI-1 renal)	growth (A498 renal)	growth (CCRF-CEM leukemia)	growth (MOLT-4 leukemia)
CCCCCC(=O)N(CCCC)CCCC	124%	96.3%	78.5%	109%	101%	92%	127%	99.1%	105%
CCCCCCCCCCCCS(=O)CC(C)O (stereo unspecified)	112%	106%	95.3%	125%	105%	110%		101%	96.7%
CCOC(=O)/C=C/c1ccc(C(=O)OCC)[nH]1	47%	80.7%		62.6%	64.9%	35.5%	49.8%	82.8%	75.8%
Nc1ccc(N2CCOCC2)cc1	91.8%	94%	73.5%	91.8%	86.8%		103%	124%	118%
Brc1cccc(-c2cc(-c3ccc4c(c3)OCCO4)[nH]n2)c1	35.8% [25 µM]	33.7% [25 µM]	35% [25 µM]		41.4% [25 µM]	25.7% [25 µM]	7.77% [25 µM] (active)	19.5% [25 µM]	50.4% [25 µM]
O=C(N/N=C/c1ccc(O)cc1O)c1cccnc1	55.6%	57.2%		39.4%	30.1%	13.4%	92%	5.78% (active)	3.3% (active)
c1c2c(cc3c1OCO3)Cc1cc3c(cc1Cc1cc4c(cc1C2)OCO4)OCO3	115%	98.5%	95.7%		101%	89.9%	107%	112%	116%
CC1=C(NCCN2CCCC2)C(=O)c2c(OCc3ccc(F)c(Cl)c3)cccc2C1=O		71.2%	42.8%	69.1%	83.8%	50.2%	38.7%	40.6%	44.3%
CN(C)CC(=O)Nc1ccc(Cn2nnc3c2C(=O)c2nnn(Cc4ccc(NC(=O)CN(C)C)cc4)c2C3=O)cc1		-47.3% (active)	-20.6% (active)	-14.2% (active)	-15.9% (active)	41.9%	-91.3% (active)	-32.9% (active)	
Cn1cc(-c2csc(-c3cn(C)c4ncccc34)n2)c2ccccc21		56.4%	51.2%	50.3%	57.4%	35.1%	-0.625% (active)	10.1%	14.6%
CSc1nc(NCCCNc2ccnc3cc(Cl)ccc23)cc(-c2ccccc2)n1		79.5%	42.3%	75.7%	92.2%	54.1%	40.2%	47%	
C=C1CC2(OC1=O)C(=O)N(CCCCCCCN1C(=O)C3(CC(=C)C(=O)O3)c3ccccc31)c1ccccc12 (stereo unspecified)	61.2%	-50.9% (active)	-24.6% (active)		15.8%	40.3%	53.5%	-14.8% (active)	3.14% (active)
CCOC(=O)CC(C)=N	111%	103%			109%	111%		118%	106%
O=C(/C=C/c1ccc(B(O)O)cc1)/C=C/c1ccc(B(O)O)cc1	110%	57.5%	-72.3% (active)		86.8%		71.1%	25%	51%
CCCCCCCCCCCCN1CCCC(C)C1 (stereo unspecified)	89.6%	95.9%	60.8%	87.9%	85.4%		104%	44.7%	63.9%
CNC(=O)c1cc(Oc2ccc3nc(NC(=O)Nc4ccc(CN5CCOCC5)c(C(F)(F)F)c4)sc3c2)ccn1	32.9%	27.8%	26.6%		16.2%	19.4%	9.05% (active)	17.7%	3.75% (active)
N=S(=O)(NC(=O)c1ccc(Cl)cc1Cl)c1ccc(Br)s1 (stereo unspecified)	116%	94.4%	79.4%	98.4%	95.6%		61.2%	87.2%	98.5%
Nc1c(C(=O)Nc2ccccc2Cl)sc2nc3c(cc12)CCCCCC3	46.2%		-8.93% (active)	24.2%	10.1%	57.7%	50.1%	25.5%	39.8%
CC(=O)OCC1OC(OC2=C(CC=C(Cl)Cl)C(=O)c3ccccc3C2=O)C(OC(C)=O)C(OC(C)=O)C1OC(C)=O (stereo unspecified)	61.3%	85.8%	69.3%	117%	59.9%		75.4%	-19.3% (active)	-21.1% (active)
COc1cc(C2CC(=O)Nc3c2c(C)nn3-c2nc3ccccc3[nH]2)cc(OC)c1OC (stereo unspecified)	106%	91.3%	96.8%		102%	114%	78.2%	32%	-42.5% (active)
COCCCN=C(N)c1ccc(NC(=O)c2ccc(C(=O)Nc3ccc(C(N)=NCCCOC)cc3)cc2)cc1	102%	95%	96.6%		113%	95.2%	208%	108%	85.9%
O=C(O)C(O)C(O)C(=O)O.[NH-]C1CCCCC1[NH-].[Pt+2] (stereo unspecified)	109%	106%	97.9%	113%	101%		125%	112%	105%
Cc1ccc(Nc2c(C(N)=O)cnc3ccc(-c4csc(N)n4)cc23)cc1	110%	108%	88.7%	96.2%	84.7%		73.3%	104%	95.3%
COc1cccc2c1C(=O)c1c(O)c3c(c(O)c1C2=O)C[C@@](O)(/C(C)=N/NC(=O)c1ccc(Cl)cc1)C[C@@H]3OC1CC(N)C(O)C(C)O1 (stereo partly specified)	-81.1% (active)	5.79% (active)	-40.4% (active)	-23.2% (active)	-36.3% (active)		-88.4% (active)	-10.8% (active)	-31.3% (active)
O=C1Nc2ccccc2/C1=C/C(=N/c1nnc(-c2ccccc2)s1)c1ccccc1	97.4%	41.8%	-87.2% (active)	-39.7% (active)	-54.8% (active)		106%	-45% (active)	-24.2% (active)
O=S(=O)(Nc1ccc(Cl)cc1Cl)c1ccc(-c2cnc(C3CC3)o2)cc1	33.3%	51.4%	53.7%	48.4%	53.6%		-21% (active)	18.6%	24.3%
O=C(CCN1CCOCC1)Nc1ccc(Cn2nnc3c2C(=O)c2nnn(Cc4ccc(NC(=O)CCN5CCOCC5)cc4)c2C3=O)cc1		-40.7% (active)	108%	123%	96.6%	90.6%	71.8%	-15.4% (active)	
CCN1CCN(Cc2ccc(NC(=O)Nc3nc4ccc(Oc5ccnc(C(=O)NC)c5)cc4s3)cc2C(F)(F)F)CC1	-22.8% (active)	-75.4% (active)		-35.9% (active)	-84.5% (active)	-44.2% (active)	-33.4% (active)	0.0502% (active)	
COc1cccc(/C=C2/C(=O)N(Cc3ccco3)SC2=S)c1OC	93.1%	97.6%	93.4%	117%	102%		102%	68.3%	92.1%
